This passage reports sensor-assay potency score (higher = more potent) results from the OligoGym collection.
Further: reference of the scale not given here.

The target of one assay is LIG4. The assay is described as follows: pooled miR-30 sensor sort-seq; sequence = guide strand. The settings on record: shRNA.
On to TAGCTTTTTATTATTAACCATC, for which the sensor-assay potency score (higher = more potent) is -1.43.

For TTTTAGATCATTAAGTCTCATA, the sensor-assay potency score (higher = more potent) was -0.76.

As to TTTATTGTTACATTTGGCCTTA, the sensor-assay potency score (higher = more potent) worked out at 0.231.

In turn, TTTATATACATCTCCATCTTTG came in with a sensor-assay potency score (higher = more potent) of -1.01.

With TAGTCCACTGACATACTCTGGT, the sensor-assay potency score (higher = more potent) was determined as 0.198.

For TAACACAAAACTCTACATCTTC, the sensor-assay potency score (higher = more potent) was determined as 0.104.

Turning to TTCCTTTCTGTAAACATCTTGG, the sensor-assay potency score (higher = more potent) is -0.486.

In the case of TTCTTCAGGAGTCTGCTCGTTA, the sensor-assay potency score (higher = more potent) amounted to 0.109.

Sequence TAAAAGGTCGTTTACTTGCTGT came in with a sensor-assay potency score (higher = more potent) of -0.0412.

As for TAGTTTGCTGACTAACACCAAG, the sensor-assay potency score (higher = more potent) is -1.17.

As for TTTCTGTAAACATCTTGGCTTC, the sensor-assay potency score (higher = more potent) was -0.577.

TTGCTGACTAACACCAAGCTTT gave a sensor-assay potency score (higher = more potent) of -0.307.

For a further assay, the target named is LILRA4. The description is as above. The settings on record: shRNA.
The sequence TTGTGTGCGCCGTAGCATCTGT showed a sensor-assay potency score (higher = more potent) of -0.739.

For AATCTGACTTCTTTTGTGCTGG, the sensor-assay potency score (higher = more potent) was determined as 0.00913.

TTTGGGTAGGTTTTCTGCCTGC came in with a sensor-assay potency score (higher = more potent) of -0.143.

TAGGTTTTCTGCCTGCACCCGG: the sensor-assay potency score (higher = more potent) was -0.532.

The sequence TCCTTGTACAGAGTGTATCTGA registered a sensor-assay potency score (higher = more potent) of -0.799.

Regarding TAGCCGTAGCATCTGAATGTAC, the sensor-assay potency score (higher = more potent) is -0.777.

The sequence TAGCATCTGAATGTACCCCTGT gave a sensor-assay potency score (higher = more potent) of 0.139.

For the sequence TAATGGAGGAAGCATCTTCTAC, the sensor-assay potency score (higher = more potent) is -1.03.

For TTGATCTCAGACGCAACGGGGG, the sensor-assay potency score (higher = more potent) is -1.08.

On to TCCTCAATCAGAGTGAACCTGC, for which the sensor-assay potency score (higher = more potent) was -0.933.

As for TTCTCTCCTGAGGTCACCGTGG, the sensor-assay potency score (higher = more potent) is -1.07.

TTTTCATAGCCGTAGCATCTGA returned a sensor-assay potency score (higher = more potent) of -1.2.

The next assay has as its target LILRB3. Described as above. As to conditions: shRNA.
In the case of TTGTTGAGAAGTCTGTTGCTTT, the sensor-assay potency score (higher = more potent) is -0.0209.

Take TTGATTGTTGAGAAGTCTGTTG: the sensor-assay potency score (higher = more potent) is -0.405.

As to TGCTGTGACGCTGACGTCGGAG, the sensor-assay potency score (higher = more potent) was -0.552.

Consider TGACTGTCCAGCTCCACCCTGT, for which the sensor-assay potency score (higher = more potent) was -0.563.

For the sequence TTTATGCAGTCGGTACTCCTGG, the sensor-assay potency score (higher = more potent) was -0.617.

The sequence TTATGCAGTCGGTACTCCTGGG came in with a sensor-assay potency score (higher = more potent) of -0.343.

As for TATTAGTCATCTTTGAGTCAGG, the sensor-assay potency score (higher = more potent) is -0.452.

As to TTTCTCTGGTCAGATGTCCTGT, the sensor-assay potency score (higher = more potent) is -0.223.

With TTGTGTGCACCGTAGCACCTGT, the sensor-assay potency score (higher = more potent) is -0.532.

As to TATGCAGTCGGTACTCCTGGGC, the sensor-assay potency score (higher = more potent) is -0.223.

In turn, TTAGTCATCTTTGAGTCAGGTG registered a sensor-assay potency score (higher = more potent) of -0.0536.

As to TTCCGTCTAAGGGTCAAGCTGT, the sensor-assay potency score (higher = more potent) was -0.222.

The next assay concerns the target LIMK2. The description is as above. As to conditions: shRNA.
With TCGTTGACAGTCCTGTACCATA, the sensor-assay potency score (higher = more potent) is -1.6.

ATCTGCTGTGAATAGCTGCTGG returned a sensor-assay potency score (higher = more potent) of -0.683.

Consider TTTCTTTCGTCCACACACTTGA, for which the sensor-assay potency score (higher = more potent) was 0.0479.

TTCTGAGATCTCCTCTTCCTGG had a sensor-assay potency score (higher = more potent) of -0.852.
